Test results from PubChem BioAssay AID485275 (NMMLSC, 2010).
About 1,400 (0.42%) of roughly 330,000 compounds were called active. What follows is part of a selection rich in actives, with near analogues and random picks from the rest. Unmarked numbers belong to inactive results.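 How the source made its calls: active means plate passing quality check with inhibition over a set limit, or well fluorescence over plate mean plus 4 SD; inactive means the rest.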

Experiment: antifungal drug efflux pump blockers, triplex strains – S. cerevisiae, Nile Red, multiplex, primary screen (AID 485275);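 further: Nile Red retained in pooled yeast measured as flow cytometry median fluorescence; 0% = buffer negative control and 100% = Enniatin B positive control; higher means more Nile Red kept so more efflux inhibition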
Details: S. cerevisiae Candida pump triplex, at 10 µM, stronger effect = higher value

Compound | inhibition
Cn1nc(C(C)(C)C)c(NC(=O)c2sccc2Cl)c1C(C)(C)C | 0.22%
CCCN1CNC(=S)N(CCc2ccccc2)C1 | -0.07%
CCN(CC)CCNC(=O)CCCCCn1c(=O)[nH]c2cc(C(=O)OC)ccc2c1=O | -0.02%
N#Cc1c(-c2ccccc2)nc(SCc2ccc([N+](=O)[O-])cc2)[nH]c1=O | -0.1%
O=C(Nc1ccc(NC(=O)c2cccs2)cc1)c1ccc2ccccc2c1 | 1.22% (active)
Cc1cccc(C)c1NC(=O)C(Cl)C(=O)c1ccccc1 (centres undefined) | 0.07%
COCCCN1C(=O)C(=O)/C(=C(/O)c2ccc3c(c2)CC(C)O3)C1c1cccnc1 (centres undefined) | 0.03%
CCCCCC(=O)Nc1ccc(C(=O)N/N=C/c2ccc([N+](=O)[O-])cc2)cc1 | 9.14% (active)
CC(/C=N/NC(=O)c1cc(-c2ccc3ccccc3c2)n[nH]1)=C\c1ccco1 | 0.5% (active)
COCCNC(=O)c1ccc2c(c1)ncn2-c1ccc(C)c(Cl)c1 | 0.09%
O=C(O)c1cc(Cl)c(Cl)cc1C(=O)Nc1cccc2ncccc12 | -0.06%
COc1ccccc1C1CCN(c2ccc([N+](=O)[O-])cn2)CC1 | 0.16%
COc1cc(CNc2ncn[nH]2)ccc1OCc1ccccc1C | 0.06%
CCCc1ccc(OCC(O)CN2CCN(C(=O)OCC)CC2)cc1 (centres undefined) | 0.15%
CSCCC(NC(=O)COc1ccccc1)C(=O)OCCOc1ccc(F)cc1 (centres undefined) | 0.07%
O=C1CC2(CCN(C(=O)COc3ccc(F)cc3)CC2)Oc2ccccc21 | -0.44%
O=C(NCCC1CCCCN1S(=O)(=O)c1cccs1)C(=O)Nc1ccc(F)cc1F (centres undefined) | 0.02%
CC(C)(C)C1CCC(=NNC(=O)c2cc(-c3ccccc3)n[nH]2)CC1 (centres undefined) | 0.31%
COc1ccccc1NC(=O)C1CCCN1S(=O)(=O)c1ccc(Cl)cc1 (centres undefined) | 0.94% (active)
CCNc1c(NS(=O)(=O)c2ccc(C3CCCCC3)cc2)c(=O)oc2ccccc12 | 1.37% (active)
O=C(NC1CCCC1)C(=O)c1c[nH]c2ccccc12 | -0.55%
COc1ccccc1-c1sc2ccccc2c1-c1ccc(C(C)=O)cc1 | -0.1%

Compound | inhibition
Cc1ccc(NC(=O)CSc2nnc(COc3ccccc3C)o2)cc1 | -0.17%
Brc1cnc2ccccc2c1N1CCCCC1 | 0.04%
COc1ccc(CNc2ccc3c(c2)CCC3)cc1OC | 0%
Cc1ccc(C)c(-n2nnnc2SCC(=O)c2c(N)n(C)c(=O)n(C)c2=O)c1 | -0.07%
COc1cc(C(=O)NCc2ccc(-n3cccc3)cc2)cc(OC)c1OC | 0.13%
O=S(=O)(c1ccccc1)N1CCc2ccccc21 | 0.75% (active)
Cc1ccc(C(=O)O)cc1N1C(=O)CCCC1=O | -0.14%
COC(=O)/C(=C1\Oc2ccc(C(C)(C)C)cc2S1)C(F)(F)F | -0.15%
COc1ccc(C2(C)NC(=O)N(CC(=O)c3ccc4c(c3)OCO4)C2=O)cc1 (centres undefined) | 0.11%
CC(C)N(c1ccccc1)c1ncnc(NCCC(=O)O)c1[N+](=O)[O-] | 0.29%
CC(=O)C1(C)N(O)C(C)(C)C(c2cccs2)=[N+]1[O-] (centres undefined) | -0.09%
COc1ccc(S(=O)(=O)N2CCOC2CNC(=O)C(=O)NCc2ccc(F)cc2)cc1 (centres undefined) | 5.66% (active)
O=C(NCCCCc1ccccc1)C1CC(c2ccc([N+](=O)[O-])cc2)=NO1 (centres undefined) | 0.02%
CC1CCCCC1NC(=O)c1cn(C)c2ccc(S(=O)(=O)N3CCOCC3)cc2c1=O (centres undefined) | -0.14%
O=C(CNC(=O)c1ccccc1)NCC(=O)OCc1ccc(Cl)cc1 | 0.03%
COc1ccccc1CNC(=O)C1CCN(S(=O)(=O)c2ccc3c(c2)CC(C)N3C(=O)C2CC2)CC1 (centres undefined) | 0.09%
CCOC(=O)C1(Cc2cccc(OC)c2)CCCN(C(=O)CCSC)C1 (centres undefined) | 0.41%
CC(=O)N1c2ccc(S(=O)(=O)N3CCC(C(=O)N4CCN(c5ccccc5)CC4)CC3)cc2CC1C (centres undefined) | -0.03%
COc1ccccc1-c1sc2ccccc2c1-c1ccc(Br)nc1 | -0.34%
CC(C)n1c(COc2ccccc2)nc2ccccc21 | 0.39%
NC(=O)C1CCN(CC(O)CSc2ccc(F)cc2)CC1 (centres undefined) | -0.06%
CC(C)c1ccc(NC(=O)Cn2ncc3ccccc32)cc1 | 0.04%

Compound | inhibition
CCCN(CC(=O)Nc1ccccc1C)C(=O)c1ccc2[nH]c3c(c2c1)CC(C)CC3 (centres undefined) | 0.26%
CCOC(=O)N1CCN(S(=O)(=O)c2ccc(C(=O)Nc3ccc(F)cc3F)cc2)CC1 | -0.12%
O=C(OCC(=O)c1c[nH]c2ccccc12)c1cccc(O)c1 | 0.55%
CCN(CC)CCn1c2c(c(SCC(=O)Nc3ccc(C(C)C)cc3)nc1=O)CCC2 | -0.06%
Cn1c(N)c(C(=O)COC(=O)COc2ccc(Cl)cc2)c(=O)n(C)c1=O | 0%
O=C(COC(=O)c1ccc(N2CCCC2=O)cc1)c1ccc(OC(F)F)cc1 | 0.24%
Cc1cc(C(=O)Nc2ccc(C)c(S(=O)(=O)N3CCOCC3)c2)c2ccccc2n1 | 1.11% (active)
COc1cccc(CNS(=O)(=O)c2csc(C(N)=O)c2)c1 | -0.01%
COc1ccccc1/C=N/N1CCN(Cc2ccccc2Cl)CC1 | -0.11%
CN1C(=O)/C(=C/c2ccco2)SC1=Nc1cccc(C(=O)O)c1 | -0.02%
Nc1ccc2nc3c(=O)[nH]c(=S)[nH]c3nc2c1 | 0.97% (active)
CN1CCN(S(=O)(=O)c2ccc(NC(=O)C3CCCO3)cc2)CC1 (centres undefined) | -0.16%
COc1ccc(-c2sc3ccccc3c2-c2ccc(OCCN3CCOCC3)cc2)cc1 | 0.31%
CN(CCNC(=O)c1cc2c(-c3ccccc3F)nn(C)c2s1)C1CCCCC1 | 0%
Cc1cccc(OCCC(=O)OCc2csc(CC(=O)Nc3ccccc3C)n2)c1 | 0.08%
O=C(NC(=S)Nc1ccc2oc(=O)ccc2c1)c1ccc(-c2cccc(Cl)c2Cl)o1 | 0.12%
Cc1cccc(NC(=O)C2CCCN2S(=O)(=O)c2ccc(F)cc2)c1C (centres undefined) | -0.01%
c1cnc(Nc2nc(-c3ccc4ccccc4c3)cs2)nc1 | 0.79% (active)
CSCC(NS(=O)(=O)c1ccc(C)cc1)C(=O)O (centres undefined) | -0.01%
Cc1ccc2[nH]c(=O)c(CN3CCCCC3)c(-c3ccccc3)c2c1 | 0.13%
Nc1nnc(C2CCCC2)s1 | 0.48%
CC(/C=C/c1ccccc1)=N\NC(=O)C1CC1(C)c1ccccc1 (centres undefined) | 2.26% (active)

Compound | inhibition
CC[n+]1cc(C)ccc1/C=C/c1ccc(N(C)C)cc1 | 5.98% (active)
Cc1ccccc1OCC(=O)Nc1nc(C)c(C(=O)N(C)C)s1 | -0.09%
COc1ccc(C(=O)C2CCCN(Cc3ccc4nonc4c3)C2)c(C)c1 (centres undefined) | 0.05%
Cc1cc(C(=O)NC2CC(C)(C)Cc3c2cnn3-c2ccccc2)n[nH]1 (centres undefined) | 0.03%
Cc1oc2cc3oc(=O)ccc3cc2c1C | 2.16% (active)
CC1CC(C)CN(CCCNC(=O)Cn2ncc3c([nH]c4ccccc43)c2=O)C1 (centres undefined) | 0.29%
COc1ccc(S(=O)(=O)N2CCCCCC2)cc1C(=O)N(C)Cc1cccc(OC)c1OC | 0.1%
CSCCC(NC(=O)COc1ccccc1)C(=O)OCC(=O)c1cc2ccccc2o1 (centres undefined) | -0.18%
O=c1oc2ccccc2c(NC2CCCCC2)c1NS(=O)(=O)c1ccc(Cl)cc1 | -0.01%
Cc1nn(C)cc1C(=O)Nc1ccccc1Br | 6.48% (active)
Cc1cccc(-n2c(C)cc(/C=N\NC(=O)c3cccs3)c2C)c1 | -0.56%
CCn1cc(C(=O)N2CC(C)CC(C)C2)c(=O)c2cc(S(=O)(=O)N3CCCC3)ccc21 (centres undefined) | 0.08%
O=C(OCc1ccc(Br)cc1)c1cccc(-c2nnc(-c3ccccc3)o2)c1 | 0.06%
O=C(CCN1C(=O)C2C3C=CC(C3)C2C1=O)Oc1ccc2ccccc2c1 (centres undefined) | 0.01%
CCn1c(SC(C)C(=O)Nc2ccc(N3CCOCC3)cc2)nnc1-c1ccco1 (centres undefined) | 0.21%
COc1cccc(CNC(=O)C(=O)NCCC2CCCCN2S(=O)(=O)c2ccc(C)cc2)c1 (centres undefined) | 0.03%
CN(c1ccccc1)c1ccc(/C=c2\s/c(=C(/C#N)C(=O)C(C)(C)C)n(Cc3ccco3)c2=O)cc1 | 7.32% (active)
COc1ccccc1N=C1SC(C)CN1C(=O)C1CCC1 (centres undefined) | 0.03%
CC1(C)Cc2c(cnn2-c2cccc(F)c2)C(NC(=O)c2cc[n+]([O-])cc2)C1 (centres undefined) | 0.12%
Cc1nc2sc(C(c3ccco3)N3CCC4(CC3)OCCO4)c(O)n2n1 (centres undefined) | -0.06%
COc1cccc(NC(=O)CN(C)C(=O)/C=C/c2cc(OC)ccc2OC)c1 | 15.2% (active)
COc1ccc(OCC(=O)NNC(=O)C2CCC2)cc1 | 0.28%

Compound | inhibition
Cc1noc(C)c1S(=O)(=O)N(C)C[C@H]1Oc2c(NC(=O)Nc3ccc4c(c3)OCO4)cccc2C(=O)N([C@H](C)CO)C[C@@H]1C | 0.73%
Cc1ccc(N2CCN(c3ccc(C)cc3)C2c2ccccn2)cc1 | 0.22%
C=CC[C@H](CC(=O)NCCO)C(=O)N[C@@H](COC(=O)[C@@H](CC=C)Cc1ccc(F)cc1)Cc1c[nH]c2ccccc12 | -0.26%
O=C(CSc1nnc(-c2cccnc2)n1Cc1ccco1)c1ccc(Cl)c(Cl)c1 | 0.84% (active)
COC(C(=O)Nc1ccc(C(C)=O)cc1)c1ccccc1 (centres undefined) | -0.08%
O=C(CC(=O)N/N=C\c1cccc(Cl)c1Cl)NCc1ccccc1 | 0.27%
O=C(NCc1ccc2c(c1)OCO2)c1cc(F)c(F)cc1Cl | 0.18%
CCOc1ccccc1C1CC(c2cccc(NS(C)(=O)=O)c2)=NN1C(=O)c1ccccc1 (centres undefined) | -0.18%
COc1cc(NC(=O)c2ccc3c(c2)OCO3)ccc1NC(=O)c1cccs1 | -0.1%
O=C(COC(=O)Cn1cnc2ccccc2c1=O)NCc1ccccc1Cl | 0.17%
O=C(CCC(=O)N1CCCC1)Nc1ccc([N+](=O)[O-])cc1 | 0.32%
Cc1csc(NC(=O)c2ccc(-c3ccc(Cl)cc3Cl)o2)n1 | 16.6% (active)
Cc1cc(C)cc(NC(=O)C(OC(=O)c2ccc(O)cc2)c2ccccc2)c1 (centres undefined) | 0.91% (active)
O=C(NCc1ccc2c(c1)OCO2)C(=O)NCC1OCCN1S(=O)(=O)c1ccc(F)cc1 (centres undefined) | 0.25%
COc1ccc2cc(C3=CC(=O)C[C@H](c4ccc5c(c4)OCO5)C3)ccc2c1 | -0.01%
CCN(CC(=O)Nc1c(F)cccc1F)C(=O)c1cnc(C)cn1 | -0.12%
CC(=O)N1CCN(CC(C)(C)NS(=O)(=O)c2ccc(C)cc2)CC1 | 0.16%
CC(C)C(=O)N1CCN(c2nc(-c3ccccc3)c3c(c2C#N)CC(C)(C)OC3)CC1 | -0.13%
O=C(CN1C(=O)C2C3CCC(C3)C2C1=O)Oc1ccc2ccccc2c1 (centres undefined) | 5.45% (active)
C/C(N)=C(/C#N)C(=O)COC(=O)c1cc(-c2ccc(C)cc2)nc2ccccc12 | -0.3%
Nc1ccc(N=Nc2ccccc2Cl)c(N)n1 | 0.15%
